Assay results taken from PubChem BioAssay (NCI).
The panel holds about 79,000 compounds, 15% with a hit somewhere; the sample as a whole holds those more often. Activity calls are given as the source filed them. Cut-off read from the data, not from the text of the source: active = growth inhibition above about 70%; inactive = the rest.

Assays:
[1] = NCI Yeast Anticancer Drug Screen. Data for the rad52 strain (AID 147);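 note: 0% = growth of vehicle-treated control cultures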; settings: S. cerevisiae rad52 mutant growth inhibition, stronger effect = higher value
Summary of the method: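 DNA repair-defective yeast; compound exposure; growth scored against vehicle controls.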

[2] = NCI Yeast Anticancer Drug Screen. Data for the wt1 strain (AID 149);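 note: 0% = growth of vehicle-treated wt1 cultures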; settings: S. cerevisiae wt1 strain (SPY 50644) growth inhibition, stronger effect = higher value
Summary of the method: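 Compounds are added to wt1 yeast cultures. Growth is then measured. Inhibition is expressed relative to vehicle-treated controls.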

[3] = NCI Yeast Anticancer Drug Screen. Data for the rad50EPP+ strain (AID 151);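 note: 0% = growth of vehicle-treated control cultures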; settings: S. cerevisiae rad50 mutant strain, stronger effect = higher value
Summary of the method: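 rad50EPP+ yeast treated with test compounds. Readout: growth vs vehicle control.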

[4] = NCI Yeast Anticancer Drug Screen. Data for the mgt1 strain (AID 153); settings: S. cerevisiae mgt1 mutant growth inhibition, stronger effect = higher value
Summary of the method: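 Growth inhibition relative to vehicle controls was scored for the mgt1 yeast strain after compound exposure.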

[5] = NCI Yeast Anticancer Drug Screen. Data for the rad50 strain (AID 155);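 note: 0% = growth of vehicle-only cultures of the same strain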; settings: S. cerevisiae rad50 strain growth inhibition, stronger effect = higher value
Summary of the method: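 Inhibition values express reduced yeast growth in compound-treated cultures relative to vehicle-treated controls.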

[6] = NCI Yeast Anticancer Drug Screen. Data for the mec2-1 strain (AID 157); settings: S. cerevisiae mec2-1 strain, stronger effect = higher value
Summary of the method: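 Growth inhibition is read against vehicle-treated controls after compound exposure of the mec2-1 yeast strain, which is defective in DNA damage repair or cell cycle control.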

[7] = NCI Yeast Anticancer Drug Screen. Data for the rad14 strain (AID 159);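 note: 0% = growth of vehicle-treated control cultures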; settings: S. cerevisiae rad14 strain growth inhibition, stronger effect = higher value
Summary of the method: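 A mutant yeast strain defective in DNA damage repair is treated with compound; inhibition of its growth is scored against untreated, vehicle-exposed cultures.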

[8] = NCI Yeast Anticancer Drug Screen. Data for the sgs1 mgt1 strain (AID 161);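 note: 0% = growth of cultures given vehicle only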; settings: S. cerevisiae sgs1 mgt1 strain, stronger effect = higher value
Summary of the method: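 Growth of a repair-deficient yeast mutant was monitored after compound treatment and expressed as inhibition relative to vehicle-treated cultures.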

[9] = NCI Yeast Anticancer Drug Screen. Data for the CLN2oe strain (AID 163);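 note: 0% = growth of vehicle-only control cultures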; settings: S. cerevisiae CLN2oe strain, stronger effect = higher value
Summary of the method: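 Compound-treated yeast; growth vs vehicle ctrl = % inhibition. Genetically altered strain (cell-cycle control).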

[10] = NCI Yeast Anticancer Drug Screen. Data for the cln2 rad14 strain (AID 165);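 note: 0% = growth equal to vehicle treated cultures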; settings: S. cerevisiae cln2 rad14 strain, stronger effect = higher value
Summary of the method: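 Growth inhibition, relative to vehicle-treated controls, is the read-out. The test organism is a yeast strain with defined genetic alterations, cln2 rad14.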

[11] = NCI Yeast Anticancer Drug Screen. Data for the bub3 strain (AID 167); settings: S. cerevisiae bub3 mutant strain, stronger effect = higher value
Summary of the method: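 Steps: expose the mutant yeast strain to compound; grow alongside vehicle-treated cultures; measure growth; express inhibition against the vehicle cultures.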

[12] = NCI Yeast Anticancer Drug Screen. Data for the wt2 strain (AID 169);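 note: 0% = growth of vehicle-treated yeast cultures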; settings: S. cerevisiae wt2 strain growth inhibition, stronger effect = higher value
Summary of the method: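 Compound exposure of yeast; growth compared with vehicle controls; inhibition reported.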

[13] = NCI Yeast Anticancer Drug Screen. Data for the mlh1 strain (AID 171);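 note: 0% = growth of vehicle-treated control cultures of the same strain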; settings: S. cerevisiae mlh1 strain growth inhibition, stronger effect = higher value
Summary of the method: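 Compounds are applied to a genetically altered yeast strain, and its growth is compared with that of vehicle-treated cultures to give percent inhibition.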

[14] = NCI Yeast Anticancer Drug Screen. Data for the sgs1 strain (AID 173);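 note: 0% = growth of vehicle-only control cultures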; settings: S. cerevisiae sgs1 mutant, stronger effect = higher value
Summary of the method: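 Compounds applied to genetically altered yeast; growth compared with vehicle-treated cultures to give % inhibition.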

[15] = NCI Yeast Anticancer Drug Screen. Data for the mlh1 rad18 strain (AID 175); settings: S. cerevisiae mlh1 rad18 strain growth inhibition, stronger effect = higher value
Summary of the method: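 Cells of a genetically altered yeast strain, deficient in DNA damage repair, were treated with compound. Their growth was then compared with that of vehicle-treated cultures to give inhibition.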

[16] = NCI Yeast Anticancer Drug Screen. Data for the rad18 strain (AID 177); settings: S. cerevisiae rad18 mutant growth inhibition, stronger effect = higher value
Summary of the method: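 Compounds are applied to a repair-deficient yeast strain, and growth is compared with that of vehicle-treated cultures to give percent inhibition.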

[17] = at 5.0 µM (retest, dose inferred, filed as 0.5)
[18] = at 50.0 µM (retest, dose inferred, filed as 5.0)

Measured: growth inhibition

N#CC1OB(O)c2ccccc21 (stereo unspecified)
active: [5]; [18] 81%
inactive: [1]; at 1.2 µM -9% | [1]; at 3.7 µM -6% | [1]; at 11.0 µM -5% | [1]; at 33.0 µM -5% | [1]; at 100.0 µM 3% | [2]; at 1.2 µM -5% | [2]; at 3.7 µM -4% | [2]; at 11.0 µM -5% | [2]; at 33.0 µM -4% | [2]; at 100.0 µM 0% | [3]; at 1.2 µM -2% | [3]; at 3.7 µM 4% | [3]; at 11.0 µM 4% | [3]; at 33.0 µM 17% | [3]; at 100.0 µM 26% | [4]; at 1.2 µM -7% | [4]; at 3.7 µM -4% | [4]; at 11.0 µM -2% | [4]; at 33.0 µM 0% | [4]; at 100.0 µM -3% | [5]; at 1.2 µM -13% | [5]; at 3.7 µM -10% | [5]; [17] -126% | [5]; at 11.0 µM 4% | [5]; at 33.0 µM 10% | [5]; at 50.0 µM 58.2% | [5]; at 100.0 µM 11% | [6]; at 1.2 µM 1% | [6]; at 3.7 µM 0% | [6]; [17] -51% | [6]; at 11.0 µM 3% | [6]; at 33.0 µM 1% | [6]; [18] -27% | [6]; at 50.0 µM 27.9% | [6]; at 100.0 µM -7% | [7]; at 1.2 µM -3% | [7]; at 3.7 µM 0% | [7]; at 11.0 µM -2% | [7]; at 33.0 µM -2% | [7]; at 100.0 µM 1% | [8]; [17] -61% | [8]; [18] -2% | [8]; at 50.0 µM 27.1% | [9]; at 1.2 µM 0% | [9]; at 3.7 µM -2% | [9]; at 11.0 µM 1% | [9]; at 33.0 µM -7% | [9]; at 100.0 µM -2% | [10]; [17] -57% | [10]; [18] -42% | [10]; at 50.0 µM 21% | [11]; at 1.2 µM -11% | [11]; at 3.7 µM -10% | [11]; [17] -64% | [11]; at 11.0 µM -6% | [11]; at 33.0 µM -10% | [11]; [18] -36% | [11]; at 50.0 µM 69.7% | [11]; at 100.0 µM -4% | [12]; at 1.2 µM 0% | [12]; at 3.7 µM 0% | [12]; at 11.0 µM -1% | [12]; at 33.0 µM -2% | [12]; at 100.0 µM -2% | [13]; at 1.2 µM 7% | [13]; at 3.7 µM -5% | [13]; at 11.0 µM -6% | [13]; at 33.0 µM -6% | [13]; at 100.0 µM -7% | [14]; at 1.2 µM 1% | [14]; at 3.7 µM 1% | [14]; at 11.0 µM 2% | [14]; at 33.0 µM 1% | [14]; at 100.0 µM 1% | [15]; [17] -115% | [15]; [18] 7% | [15]; at 50.0 µM 60.9% | [16]; at 1.2 µM -4% | [16]; at 3.7 µM -1% | [16]; at 11.0 µM 1% | [16]; at 33.0 µM 2% | [16]; at 100.0 µM 6%

NC(=S)N/N=C1\c2ccccc2CCC1CCC1(O)CCc2ccccc2C1=O (stereo unspecified)
active: [1]; at 33.0 µM 86% | [1]; at 100.0 µM 85% | [2]; at 100.0 µM 80% | [4]; at 33.0 µM 82% | [4]; at 100.0 µM 84% | [5]; at 33.0 µM 84% | [5]; at 50.0 µM 86.8% | [5]; at 100.0 µM 78% | [6]; at 50.0 µM 88.2% | [6]; at 100.0 µM 81% | [7]; at 33.0 µM 82% | [7]; at 100.0 µM 86% | [8]; [18] 88% | [8]; at 50.0 µM 92.5% | [9]; at 100.0 µM 82% | [10]; [18] 81% | [10]; at 50.0 µM 89.7% | [11]; at 33.0 µM 84% | [11]; [18] 83% | [11]; at 100.0 µM 85% | [12]; at 100.0 µM 83% | [13]; at 33.0 µM 79% | [13]; at 100.0 µM 81% | [14]; at 33.0 µM 82% | [14]; at 100.0 µM 84% | [15]; [18] 83% | [15]; at 50.0 µM 93.3% | [16]; at 33.0 µM 86% | [16]; at 100.0 µM 81%
inactive: [1]; at 1.2 µM 43% | [1]; at 3.7 µM 47% | [1]; at 11.0 µM 55% | [2]; at 1.2 µM 21% | [2]; at 3.7 µM 24% | [2]; at 11.0 µM 19% | [2]; at 33.0 µM 44% | [3]; at 1.2 µM 36% | [3]; at 3.7 µM 23% | [3]; at 11.0 µM 17% | [3]; at 33.0 µM 23% | [3]; at 100.0 µM 10% | [4]; at 1.2 µM 21% | [4]; at 3.7 µM 18% | [4]; at 11.0 µM 48% | [5]; at 1.2 µM 35% | [5]; at 3.7 µM 19% | [5]; [17] 2% | [5]; at 11.0 µM 49% | [5]; [18] 52% | [6]; at 1.2 µM 5% | [6]; at 3.7 µM 13% | [6]; [17] -1% | [6]; at 11.0 µM 16% | [6]; at 33.0 µM 50% | [6]; [18] 55% | [7]; at 1.2 µM 2% | [7]; at 3.7 µM 7% | [7]; at 11.0 µM 47% | [8]; [17] 10% | [9]; at 1.2 µM 38% | [9]; at 3.7 µM 36% | [9]; at 11.0 µM 42% | [9]; at 33.0 µM 64% | [10]; [17] 18% | [11]; at 1.2 µM 20% | [11]; at 3.7 µM 13% | [11]; [17] 17% | [11]; at 11.0 µM 34% | [11]; at 50.0 µM 46.1% | [12]; at 1.2 µM -8% | [12]; at 3.7 µM -7% | [12]; at 11.0 µM 13% | [12]; at 33.0 µM 62% | [13]; at 1.2 µM 14% | [13]; at 3.7 µM 14% | [13]; at 11.0 µM 46% | [14]; at 1.2 µM 34% | [14]; at 3.7 µM 34% | [14]; at 11.0 µM 63% | [15]; [17] 0% | [16]; at 1.2 µM 52% | [16]; at 3.7 µM 50% | [16]; at 11.0 µM 63%
